From PubChem BioAssay
The source made the active and inactive calls.

Tests used:
[1] = tested on: PRMT1 (protein arginine N-methyltransferase 1); experiment: PRMT1 binders on small-molecule microarrays, primary screen, biochemical, small-molecule microarray, 635 nm fluorescence (AID 1088); conditions: small-molecule microarray binding, higher = more signal;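 also: binding of Prmt1 protein to compounds spotted on small-molecule microarray slides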
[2] = yeast growth modulation, basal conditions, primary screen, YJM789 clinical isolate, OD600, 24 h (AID 1089);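 also: growth of clinical yeast isolate S. cerevisiae YJM 789 seeded 1000 cells per well; test concentration not given here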; conditions: S. cerevisiae YJM789 growth, higher = more signal, called active from +8 up or from −8 down
[3] = fission yeast growth modulation, primary screen, strain 972, OD600, 24 h, no modulator (AID 1090);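 also: basal condition with compound alone and no growth modifier present; test concentration not given here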; conditions: S. pombe 972 growth, higher = more signal, called active from +8 up or from −8 down
[4] = S. cerevisiae growth modulation with rapamycin, primary screen, strain BY4716, OD600, 96 h (AID 1091); conditions: higher = more signal, called active from +8 up or from −8 down; also: test concentration not given here
[5] = biological target: Torsin-1A-interacting protein 2 (Homo sapiens) (UniProt Q8NFQ8); experiment: LULL1 binders on small-molecule microarray, primary screen, cell lysate, human LULL1 lysate, 635/667 nm fluorescence (AID 1092); conditions: hLULL1 lysate binding, 635 nm fluorescence, higher = more signal;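 also: probe is lysate of COS7 cells overexpressing human LULL1; score merges per-feature 667 nm fluorescence with signal-to-noise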
[6] = E. coli growth modulation, two-sided OD650, primary screen, E. coli filamentation project, strain DRC41, 24 h (AID 1093); conditions: OD650, 24 h, higher = more signal, called active from +8 up or from −8 down;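 also: MC1000 strain lacking acrAB efflux and sulA so SOS filamentation is blocked; test concentration not given here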
[7] = small-molecule microarray binders of probe aLefty2, primary screen, biochemical, biotinylated probe, 635/667 nm fluorescence (AID 1094); conditions: higher = more signal;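 also: score merges spot fluorescence near 667 nm with spot signal-to-noise ratio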
[8] = tested on: Noggin (protein binding on small-molecule microarray); experiment: Noggin binders on small-molecule microarray, primary screen, biochemical, 635/667 nm fluorescence (AID 1095); conditions: 635 nm fluorescence, higher = more signal;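 also: score merges 667 nm feature fluorescence with signal to noise over triplicate slides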
[9] = biological target: Neurogenic locus notch homolog protein 3 (Homo sapiens) (UniProt Q9UM47); experiment: NOTCH3 binders on small-molecule microarray, primary screen, biochemical, 635/667 nm fluorescence (AID 1096); conditions: NOTCH3 binding, 635 nm fluorescence, higher = more signal
[10] = small-molecule microarray binders of probe aEGFR, primary screen, biochemical, biotinylated probe, 635/667 nm fluorescence (AID 1097); conditions: higher = more signal;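 also: probe is a biotinylated anti-EGFR antibody binding compounds printed on slides; score combines fluorescence near 667 nm and signal to noise of each spot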
[11] = tested on: Plasmodium falciparum Sir2 (PF13_0152, Sir2A); experiment: pfSir2 binders on small-molecule microarrays, primary screen, biochemical, small-molecule microarray, 635 nm fluorescence (AID 1098); conditions: small-molecule microarray binding, fluorescence 635 nm; higher = more signal;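 also: score merges spot fluorescence intensity with its signal-to-noise ratio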
[12] = small-molecule microarray binders of probe aDKK1, primary screen, biochemical, biotinylated probe, 635/667 nm fluorescence (AID 1099); conditions: higher = more signal;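 also: score merges 667nm spot fluorescence with signal to noise across triplicate slides; reference of the scale not given here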
[13] = small-molecule microarray binders of probe aCHRDL2, primary screen, biochemical, biotinylated probe, 635/667 nm fluorescence (AID 1100); conditions: higher = more signal
[14] = splicing luciferase reporter signal modulators, primary screen, spliceosome inhibition project, cell-based, HEK293, splice +/- reporter (AID 1101); conditions: luminescence, 24 h, higher = more signal, called active from +8 up or from −8 down;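 also: HEK293 cells carrying a splicing-competent luciferase reporter gene; test concentration not given here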
[15] = biological target: Fibroblast growth factor 10 (Homo sapiens) (UniProt O15520); experiment: FGF10 binders on small-molecule microarrays, primary screen, biochemical, small-molecule microarray, 635 nm fluorescence (AID 1102); conditions: FGF10 binding, fluorescence 635 nm, higher = more signal
[16] = tested on: glycogen synthase kinase-3 (GSK3A per assay name; protocol says GSK3B); experiment: GSK3 binders on small-molecule microarrays, primary screen, biochemical, small-molecule microarray, 635 nm fluorescence, GSK3A (AID 1103); conditions: small-molecule microarray binding, fluorescence 635 nm; higher = more signal; also: the record names both GSK3A and GSK3B
[17] = biological target: Epidermal growth factor receptor (Homo sapiens) (UniProt P00533); experiment: EGFR binders on small-molecule microarrays, primary screen, biochemical, small-molecule microarray, 635 nm fluorescence (AID 1104); conditions: EGFR binding, higher = more signal;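 also: score merges 667 nm emission intensity with spot signal to noise over triplicate slides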
[18] = biological target: Follistatin-related protein 3 (Homo sapiens) (UniProt O95633); experiment: FSTL3 binders on small-molecule microarrays, primary screen, biochemical, small-molecule microarray, 635 nm fluorescence (AID 1105); conditions: FSTL3 binding, higher = more signal;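 also: score merges emission near 667 nm and signal to noise per printed spot across three slides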
[19] = biological target: Dickkopf-related protein 1 (Homo sapiens) (UniProt O94907); experiment: DKK1 binders on small-molecule microarrays, primary screen, biochemical, small-molecule microarray, 635 nm fluorescence scan (AID 1106); conditions: DKK1 binding, higher = more signal;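 also: score merges emission near 667 nm with signal to noise over three replicate slides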
[20] = tested on: Inhibin beta A chain (activin A); experiment: INHBA (activin A) binders on microarrays, primary screen, biochemical, small-molecule microarray, 635 nm fluorescence scan (AID 1107); conditions: small-molecule microarray binding, higher = more signal;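 also: mouse activin A protein probed at 4.33 µg/mL on printed slides; score merges bound-protein fluorescence near 667 nm with spot signal-to-noise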

Sequence of Fibroblast growth factor 10 (Homo sapiens) (O15520 whole entry, looked up): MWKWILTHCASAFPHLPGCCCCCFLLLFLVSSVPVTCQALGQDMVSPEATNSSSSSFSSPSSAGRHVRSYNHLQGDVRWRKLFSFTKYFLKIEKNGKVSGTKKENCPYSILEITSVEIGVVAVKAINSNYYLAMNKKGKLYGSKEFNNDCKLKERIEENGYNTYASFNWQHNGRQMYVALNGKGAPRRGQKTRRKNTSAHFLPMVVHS
Sequence of Follistatin-related protein 3 (Homo sapiens) (O95633 whole entry, looked up): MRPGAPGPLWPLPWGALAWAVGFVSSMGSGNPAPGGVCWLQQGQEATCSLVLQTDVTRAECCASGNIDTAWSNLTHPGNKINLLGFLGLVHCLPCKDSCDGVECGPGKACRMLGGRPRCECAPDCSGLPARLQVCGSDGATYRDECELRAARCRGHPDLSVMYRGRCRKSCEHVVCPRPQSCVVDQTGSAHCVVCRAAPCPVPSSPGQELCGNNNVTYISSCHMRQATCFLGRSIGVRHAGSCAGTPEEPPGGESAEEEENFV
Sequence of Neurogenic locus notch homolog protein 3 (Homo sapiens) (Q9UM47 whole entry, looked up): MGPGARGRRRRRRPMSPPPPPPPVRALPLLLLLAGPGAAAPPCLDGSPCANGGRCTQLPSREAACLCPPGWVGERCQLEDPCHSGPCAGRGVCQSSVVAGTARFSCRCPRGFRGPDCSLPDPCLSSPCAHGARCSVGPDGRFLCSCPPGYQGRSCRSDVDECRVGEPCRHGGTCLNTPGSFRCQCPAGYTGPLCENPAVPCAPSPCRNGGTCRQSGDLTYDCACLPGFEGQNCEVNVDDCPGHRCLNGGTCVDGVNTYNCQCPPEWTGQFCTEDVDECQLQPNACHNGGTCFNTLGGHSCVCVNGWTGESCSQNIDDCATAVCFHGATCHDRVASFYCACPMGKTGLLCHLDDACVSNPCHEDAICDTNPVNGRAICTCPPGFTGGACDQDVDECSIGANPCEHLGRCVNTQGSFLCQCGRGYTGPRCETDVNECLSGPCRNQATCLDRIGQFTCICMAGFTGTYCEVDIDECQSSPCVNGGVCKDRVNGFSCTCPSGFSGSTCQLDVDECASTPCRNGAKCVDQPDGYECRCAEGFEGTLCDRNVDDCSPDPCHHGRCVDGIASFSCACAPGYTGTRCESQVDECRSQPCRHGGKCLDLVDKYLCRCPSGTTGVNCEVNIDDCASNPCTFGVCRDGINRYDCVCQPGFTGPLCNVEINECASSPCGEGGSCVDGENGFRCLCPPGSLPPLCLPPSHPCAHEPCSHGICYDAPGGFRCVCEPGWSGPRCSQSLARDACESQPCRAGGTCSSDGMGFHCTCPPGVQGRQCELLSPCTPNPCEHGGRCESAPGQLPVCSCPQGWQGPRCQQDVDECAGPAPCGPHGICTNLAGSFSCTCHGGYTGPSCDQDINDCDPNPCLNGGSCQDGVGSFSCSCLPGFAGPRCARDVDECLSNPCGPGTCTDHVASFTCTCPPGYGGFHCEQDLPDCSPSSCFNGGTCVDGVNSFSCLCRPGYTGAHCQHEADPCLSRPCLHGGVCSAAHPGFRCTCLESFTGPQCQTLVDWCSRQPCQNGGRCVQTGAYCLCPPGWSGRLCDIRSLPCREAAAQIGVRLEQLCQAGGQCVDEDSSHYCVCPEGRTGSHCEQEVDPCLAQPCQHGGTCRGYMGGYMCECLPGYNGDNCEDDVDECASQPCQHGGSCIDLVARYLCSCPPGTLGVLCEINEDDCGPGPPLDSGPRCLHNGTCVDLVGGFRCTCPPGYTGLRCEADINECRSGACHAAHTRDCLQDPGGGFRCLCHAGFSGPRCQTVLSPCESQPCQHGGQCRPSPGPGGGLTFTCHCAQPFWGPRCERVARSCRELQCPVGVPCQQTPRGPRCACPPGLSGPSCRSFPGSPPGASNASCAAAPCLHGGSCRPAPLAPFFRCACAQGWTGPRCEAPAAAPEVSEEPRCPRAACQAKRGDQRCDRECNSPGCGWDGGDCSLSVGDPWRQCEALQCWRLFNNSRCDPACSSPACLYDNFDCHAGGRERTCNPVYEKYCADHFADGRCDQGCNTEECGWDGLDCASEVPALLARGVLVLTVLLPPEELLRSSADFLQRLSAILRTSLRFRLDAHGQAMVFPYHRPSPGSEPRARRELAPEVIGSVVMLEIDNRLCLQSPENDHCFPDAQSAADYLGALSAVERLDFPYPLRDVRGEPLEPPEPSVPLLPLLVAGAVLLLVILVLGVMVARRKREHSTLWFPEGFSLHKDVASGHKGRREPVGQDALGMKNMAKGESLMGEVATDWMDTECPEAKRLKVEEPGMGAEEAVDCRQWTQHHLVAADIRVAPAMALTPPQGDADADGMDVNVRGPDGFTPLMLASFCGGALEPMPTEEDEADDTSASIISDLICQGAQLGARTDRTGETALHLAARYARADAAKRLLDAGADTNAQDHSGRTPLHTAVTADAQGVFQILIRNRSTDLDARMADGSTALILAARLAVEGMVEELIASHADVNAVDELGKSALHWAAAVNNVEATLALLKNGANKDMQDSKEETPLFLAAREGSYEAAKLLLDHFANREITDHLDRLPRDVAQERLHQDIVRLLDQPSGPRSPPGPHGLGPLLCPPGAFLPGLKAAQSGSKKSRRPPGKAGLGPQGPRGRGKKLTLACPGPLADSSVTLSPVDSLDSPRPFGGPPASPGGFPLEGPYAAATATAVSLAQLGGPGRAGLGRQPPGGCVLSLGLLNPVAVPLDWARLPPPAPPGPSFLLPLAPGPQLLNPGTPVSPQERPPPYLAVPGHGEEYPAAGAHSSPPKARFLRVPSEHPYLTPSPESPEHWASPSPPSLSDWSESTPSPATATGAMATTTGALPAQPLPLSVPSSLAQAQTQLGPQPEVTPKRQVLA
Sequence of Torsin-1A-interacting protein 2 (Homo sapiens) (Q8NFQ8 whole entry, looked up): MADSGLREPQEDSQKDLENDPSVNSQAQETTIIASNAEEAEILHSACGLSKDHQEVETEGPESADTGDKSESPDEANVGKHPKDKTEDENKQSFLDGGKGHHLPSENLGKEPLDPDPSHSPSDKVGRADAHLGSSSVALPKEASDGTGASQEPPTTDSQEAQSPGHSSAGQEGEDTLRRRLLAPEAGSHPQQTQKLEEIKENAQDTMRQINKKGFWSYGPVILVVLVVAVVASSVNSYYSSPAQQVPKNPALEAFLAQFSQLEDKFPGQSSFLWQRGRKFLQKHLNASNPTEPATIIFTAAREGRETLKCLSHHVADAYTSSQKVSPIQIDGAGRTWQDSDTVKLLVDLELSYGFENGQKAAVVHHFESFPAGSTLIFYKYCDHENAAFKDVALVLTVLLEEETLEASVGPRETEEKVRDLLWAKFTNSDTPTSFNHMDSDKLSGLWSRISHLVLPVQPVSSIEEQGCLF
Sequence of Epidermal growth factor receptor (Homo sapiens) (P00533 whole entry, looked up): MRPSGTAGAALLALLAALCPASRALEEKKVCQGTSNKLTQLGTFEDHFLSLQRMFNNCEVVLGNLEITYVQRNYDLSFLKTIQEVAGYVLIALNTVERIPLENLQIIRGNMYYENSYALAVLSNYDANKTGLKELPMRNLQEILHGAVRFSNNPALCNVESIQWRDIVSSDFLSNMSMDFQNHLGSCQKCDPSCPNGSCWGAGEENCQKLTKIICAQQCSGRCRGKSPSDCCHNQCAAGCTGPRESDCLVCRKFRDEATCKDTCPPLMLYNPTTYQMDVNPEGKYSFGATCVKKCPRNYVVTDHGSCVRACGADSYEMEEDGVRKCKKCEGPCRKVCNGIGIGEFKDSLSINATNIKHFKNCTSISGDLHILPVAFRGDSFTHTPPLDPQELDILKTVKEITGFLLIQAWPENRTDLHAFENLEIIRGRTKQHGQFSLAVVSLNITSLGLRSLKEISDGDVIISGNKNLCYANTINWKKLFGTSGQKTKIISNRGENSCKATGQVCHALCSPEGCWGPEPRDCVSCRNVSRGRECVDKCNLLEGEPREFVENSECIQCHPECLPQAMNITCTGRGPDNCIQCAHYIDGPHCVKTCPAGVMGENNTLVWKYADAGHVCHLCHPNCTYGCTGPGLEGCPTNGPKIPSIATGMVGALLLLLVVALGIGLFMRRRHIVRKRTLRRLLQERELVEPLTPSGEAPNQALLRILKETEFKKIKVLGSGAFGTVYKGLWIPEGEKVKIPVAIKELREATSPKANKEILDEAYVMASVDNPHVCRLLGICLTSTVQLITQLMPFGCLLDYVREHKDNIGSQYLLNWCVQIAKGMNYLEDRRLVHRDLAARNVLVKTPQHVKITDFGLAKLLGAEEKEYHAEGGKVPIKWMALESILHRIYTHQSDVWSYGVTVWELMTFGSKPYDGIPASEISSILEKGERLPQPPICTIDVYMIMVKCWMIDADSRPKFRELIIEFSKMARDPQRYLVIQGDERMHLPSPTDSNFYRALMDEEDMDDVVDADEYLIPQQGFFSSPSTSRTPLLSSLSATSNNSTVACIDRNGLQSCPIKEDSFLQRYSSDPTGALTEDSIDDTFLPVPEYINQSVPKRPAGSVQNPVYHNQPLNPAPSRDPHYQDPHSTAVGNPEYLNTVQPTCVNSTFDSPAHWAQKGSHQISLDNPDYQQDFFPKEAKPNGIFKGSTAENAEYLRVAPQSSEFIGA
Sequence of Dickkopf-related protein 1 (Homo sapiens) (O94907 whole entry, looked up): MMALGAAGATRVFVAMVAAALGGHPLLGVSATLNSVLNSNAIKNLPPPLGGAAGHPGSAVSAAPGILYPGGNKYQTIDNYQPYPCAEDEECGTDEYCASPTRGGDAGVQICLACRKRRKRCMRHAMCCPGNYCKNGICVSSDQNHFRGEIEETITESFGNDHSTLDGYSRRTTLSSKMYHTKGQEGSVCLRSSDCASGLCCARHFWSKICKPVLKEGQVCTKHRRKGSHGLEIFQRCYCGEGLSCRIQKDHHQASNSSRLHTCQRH

Structure (SMILES)	composite z-score [1]	z-score [2]	z-score [3]	z-score [4]	composite z-score [5]	z-score [6]	composite z-score [7]	composite z-score [8]	composite z-score [9]	composite z-score [10]	composite z-score [11]	composite z-score [12]	composite z-score [13]	z-score [14]	composite z-score [15]	composite z-score [16]	composite z-score [17]	composite z-score [18]	composite z-score [19]	composite z-score [20]
COCCOC(=O)N1C(=O)[C@@]2(c3cc(C#CC4(O)CCCCCC4)ccc31)[C@H](C(=O)Nc1nc3ccccc3s1)[C@H]1C(=O)O[C@H](c3ccccc3)[C@H](c3ccccc3)N1[C@@H]2c1ccc(O)cc1	1.54	0.806 (inactive)	0.572 (inactive)	1.33 (inactive)	2.21	0.0347 (inactive)	-0.0022	0.683	1.04	0.0692	1.26	0.316	0.407	1.36 (inactive)	0.992	1.29	0.605	1.3	0.875	0.363
CCC#CCN(Cc1ccccc1Br)[C@H](/C=C/C1CC1)[C@@H](O)Cc1ccccc1	-0.134	-2.3 (inactive)	-1.55 (inactive)	-1.72 (inactive)	-0.783	1.35 (inactive)	0.208	-0.679	-0.838	-0.18	-0.306	0.0547	0.952	-0.739 (inactive)	-0.924	-0.0916	-1.03	-0.583	-0.642	0.384
C=CCC(OC(C)=O)[C@@H]1[C@@H](N(Cc2ccc(-c3ccccc3)cc2)C(=O)c2ccc(-c3ccccc3)cc2)c2cc(OCCCO)ccc2N1C(=O)c1ccc2ccccc2c1 (stereo not given in full)	0.636	-0.737 (inactive)	0.109 (inactive)	-0.38 (inactive)	1.17	-0.728 (inactive)	0.0008	0.479	0.306	-0.0531	-0.519	-0.302	0.306	-1.22 (inactive)	-0.015	-0.0147	-0.175	0.453	0.0004	0.82
COCCOC(=O)N1C(=O)[C@@]2(c3cc(C#CCCO)ccc31)[C@H](c1ccc(OCCO)cc1)N1[C@H](c3ccccc3)[C@H](c3ccccc3)OC(=O)[C@H]1[C@@H]2C(=O)Nc1nc2ccccc2s1	1.42	1.61 (inactive)	1.26 (inactive)	2.48 (inactive)	1.26	0.235 (inactive)	0.151	1.13	1.08	0.197	0.755	0.901	0.771	1.06 (inactive)	0.898	1.29	0.27	1.24	0.87	0.854
COCCOC(=O)N1C(=O)[C@@]2(c3cc(C#CC4=CCCCC4)ccc31)[C@H](c1ccccc1OCCO)N1[C@H](c3ccccc3)[C@H](c3ccccc3)OC(=O)[C@H]1[C@@H]2C(=O)N1CCN(c2ncccn2)CC1	1.57	0.218 (inactive)	-0.377 (inactive)	2.44 (inactive)	0.456	1.05 (inactive)	-0.142	0.729	1.12	-0.067	0.749	-0.149	-0.513	-1.46 (inactive)	0.751	1.28	0.502	1.06	0.489	0.333
COc1cccc(C)c1NC(=O)O[C@H]1[C@H](OC(=O)Nc2ccccc2-c2ccccc2)[C@H](OC(=O)Nc2ccccc2-c2ccccc2)[C@@H](OC)O[C@@H]1CO	1.54	1.24 (inactive)	0.671 (inactive)	5.69 (inactive)	3.18	0.0918 (inactive)	0.225	1.14	1.07	-0.0824	0.861	0.796	0.549	0.118 (inactive)	1.18	1.33	0.649	1.3	0.717	0.729
COC(=O)[C@@]1(Cc2ccc(OC)cc2)[C@H]2c3cc(C(=O)N4CCCC4)n(CCc4c[nH]c5ccc(O)cc45)c3C[C@H]2CN1C(=O)c1ccccc1	0.66	0.277 (inactive)	1.16 (inactive)	0.687 (inactive)	3.16	0.573 (inactive)	0.379	-0.0208	1.12	0.262	1.29	1.24	1.2	0.129 (inactive)	1.06	0.778	0.309	1.13	-0.32	1.51
COc1cc2c(cc1O)C=[N+](Cc1sc3ccccc3c1Cl)CC2	0.286	-1.02 (inactive)	-15.5 (active)	-1.31 (inactive)	-0.0121	0.461 (inactive)	0.0216	0.346	-0.119	-0.126	0.209	0.0295	0.494	0.134 (inactive)	-0.0275	0.0717	0.454	-0.0687	0.396	1.19
C=CC[C@]1(C(=O)N2CCOCC2)COC(c2ccc(OCCCO)cc2)=N1	1.55	-0.544 (inactive)	-0.243 (inactive)	-1.28 (inactive)	4.02	0.0927 (inactive)	0.0386	0.78	1.09	-0.0828	1.76	-0.016	0.431	-0.612 (inactive)	0.66	0.438	-0.238	0.264	0.188	0.976
C=C(COC)C(=O)CC[C@@H](OC(C)=O)c1cccc(OCCO)c1	-0.352	1.01 (inactive)	-0.953 (inactive)	0.962 (inactive)	-0.329	0.302 (inactive)	-0.116	-0.0606	-0.132	-0.211	0.114	-0.0524	0.225	1.32 (inactive)	1.38	-0.911	-0.934	-0.303	0.227	1.01
